This note sets out measurements from PubChem BioAssay (NCI).

Compounds without any hit were thinned out: in the full panel of roughly 83,000, 20% have a hit.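 Treatment: one concentration, 48 hours, 96-well format. Scoring: percent growth, with anything below 10 considered active.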 Unmarked numbers belong to inactive results. The source made the active and inactive calls.

The test concerns MDA-MB-468 breast. The experiment in a line: NCI-60 one-dose screen, 48 h (100 = growth as untreated, 0 = no growth, -100 = all killed). Conditions: 10 µM unless noted.
On to `CN1CCN(CCNC(=O)c2cccc(CN3c4cccc5c4C(=Cc4cccnc43)N(C)C5=O)c2)CC1`, for which the growth was 24.4%.
To `CC(C)(O)c1cncc(-c2ccc3ncnc(NCc4ccccc4)c3c2)c1` belongs 64.8%; to `Clc1ccc(N/N=C/c2ccccn2)nc1`, -48.3% (active); to `C/C(=N/NC(N)=S)c1ccc(C)cc1`, 23.5%.
The same measure for `CCC1NC(=O)c2cc(S(N)(=O)=O)c(Cl)cc2N1` (stereo not given): 107%.
The same measure for `CCN1C(=S)N(CC)C2Nn3c(s/c(=C4\C(=O)N(C)c5ccccc54)c3=O)=NC21` (stereo not given): 11.7%.
For the molecule `Cc1ccc(-c2cc(C(=O)N3N=C(c4ccc(N)cc4)CC3c3ccc(Cl)cc3)c3ccccc3n2)cc1` (stereo not given), the growth is 14.1%.
To `C[N+](C)(C)C(=O)c1ccccc1` belongs 101%; to `CC(C)c1c(C(=O)Nc2ccccc2)c(-c2ccccc2)c(-c2ccc(F)cc2)n1CC[C@@H]1CC=CC(=O)O1`, -48.3% (active); to `COc1cc([C@@H]2c3cc4c(cc3[C@H](O)[C@H]3COC(=O)[C@H]23)OCO4)cc(OC)c1OC`, -17.5% (active).
The same measure for `COc1ccc(C(=O)CCC(=O)O)cc1`: 48%; for `CN(C)c1cnccn1`: 56.1%.
To `c1ccc(Cn2cc3c(c2)-c2nc(Nc4ccccc4)ncc2CC3)cc1` belongs 115% [100 µM].
As to `COC(=O)/C(=C\c1ccc(OC)cc1)C(=O)N1c2ccccc2Sc2ccccc21`, the growth was 76.1%.
To `O=C(O)Cc1cc(=O)[nH]n(-c2ccccc2)c1=O` belongs 102%; to `CCN(CCCNC(=O)Cc1cc(=O)oc2cc(N(C)C)ccc12)CCNc1ccnc2cc(Cl)ccc12`, 52%; to `COc1cccc2c1C(=O)c1c(O)c3c(c(O)c1C2=O)CC(O)(/C(C)=N/NC(=O)CCCCC(=O)N/N=C(\C)C1(O)Cc2c(O)c4c(c(O)c2C(OC2CC(N)C(O)C(C)O2)C1)C(=O)c1c(OC)cccc1C4=O)CC3OC1CC(N)C(O)C(C)O1` (stereo not given), -1.37% [5 µM] (active).
The same measure for `COc1cc(-c2nn(-c3cccc(NC(=O)c4cccc(C(F)(F)F)c4)c3)cc2-c2ccncc2)ccc1Cl`: -19.4% (active).
As to `Cn1c2ccccc2c2c(OC(=O)c3ccccc3)c3c(nc21)-c1ccccc1C3`, the growth is 100%.
With `Cc1cc(C)cc(OCC(=O)O)c1`, the growth was 131%.
The same measure for `Cc1ccc(/C=N/NC(N)=S)s1`: 101%.
To `CCOc1ccc(Nc2ccnc3cc(Cl)ccc23)cc1` belongs -1.66% (active).
The same measure for `COc1cc(-c2nc(-c3nc4ccc(Cl)cc4[nH]3)cc3c2[nH]c2ccccc23)cc(OC)c1OC`: 44.1%.
`O=C1Cc2cc(O)ccc2O1`: the growth is 103%.
As to `CCCCCCC(O)(c1ccc(F)cc1)C(CN1CCOCC1)c1ccccc1` (stereo not given), the growth was 28%.
On to `CC(=O)C[n+]1ccc(C)cc1Sc1ccccc1C`, for which the growth was 82%.
The same measure for `COc1ccc2c(c1)N(Cc1ccc(Cl)cc1)CCC2N1CCCC1=O` (stereo not given): 42.3%.
To `CNC(=O)Nc1ccc(-c2nc(N3CCOCC3)nc3c2cnn3C2CCOCC2)cc1` belongs -34.4% (active); to `Cn1cc(-c2nc(-c3c[nH]c4ncccc34)cs2)c2ccccc21`, -19% (active).
The same measure for `Nc1cc(Br)cc2c1[nH]c(=O)c1ccccc12`: -8.15% (active); for `CC1O[C@@H]2C[C@@](O)([C@H]1O)n1c3ccccc3c3c4c(c5c6ccccc6n2c5c31)C(=O)NC4=O` (stereo not given in full): 3.51% (active).
As to `Cc1nc2ccccc2n1C(=O)C[C@@H]1NC(=S)NC1=O`, the growth was 95.7%.
The same measure for `OCC(O)COc1ccc(Cl)cc1Cl` (stereo not given): 111%.
To `O=C(/C=C/c1ccc[nH]1)c1ccc(-n2ccc(C(F)(F)F)n2)cc1` belongs 90.3%.
The same measure for `Oc1c(Cl)cc(Cl)c2ccc(CN3CCNCC3)nc12`: 34.4%.
Turning to `CCCCc1n(Cc2ccc3ccccc3n2)cc[n+]1Cc1ccc2ccccc2c1`, the growth was -31.4% (active).
The same measure for `CN(C)CCNc1nc2ccccc2c2c(=O)c3ccccc3sc12`: -23.6% (active); for `CN(C)CCCC1(c2ccc(F)cc2)OCc2cc(-c3ccc4cc[nH]c4c3)ccc21` (stereo not given): -27.1% (active).
For `O=C1c2ccccc2OC=C(c2ccccc2)N1CCCCN1CCCCC1`, the growth is -6.27% (active).
To `COc1cccc(-c2nc3sccn3c2-c2ccnc(NCCN3CCCNS3(=O)=O)n2)c1` belongs 102%.
